Assay results from PubChem BioAssay AID652017 (The Scripps Research Institute Molecular Screening Center, 2013).
In all, about 370,000 compounds went through this assay and about 3,800 (1%) were called active. Rule as the data show it: active = activation above about 7.8%; inactive = the rest. The sample as a whole holds a higher share of actives than the screen did.

Assay: SMARCA2 (BRM) function activators, primary screen, cell-based, luminescence, high throughput (AID 652017);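 also: 0% = vehicle wells and 100% = reference activator wells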
Conditions: MG213 cells, MMTV-luciferase reporter, dexamethasone, overnight; at 9.1 µM; hits give high values

Compound | activation
Cc1ccc(NC(=O)Cc2cccc(F)c2)c(S(=O)(=O)N2CCOCC2)c1 | -4.77% (inactive)
COc1cccc2cc(/C(C)=N/NC(=O)c3ccco3)oc12 | 5.77% (inactive)
CC(=O)Nc1cc(-c2ccc(N3CCN(C)CC3)cc2)cn2c(-c3cccc(C(=O)N(C)C)c3)cnc12 | 5.35% (inactive)
COc1ccccc1C1=CC(=O)CCC1 | 1.01% (inactive)
Cc1cc(C)cc(-c2nnc(SCC(=O)NC3CC3)o2)c1 | 2.96% (inactive)
COc1cccc(N2CCN(CC(=O)N(C)Cc3ccc(F)cc3)CC2)c1 | -2.95% (inactive)
CCOc1ccc(OCc2cccc(C(=O)N(CC)CC)c2)cc1 | 6.12% (inactive)
Cn1c(-c2ccc(F)cc2)cc2onc(-c3ccccc3Cl)c2c1=O | 9.9% (active)
N[C@@H](Cc1ccccc1)C(=O)N1CCC[C@@H]1C(=O)N1CCC2CCN(S(=O)(=O)c3ccccc3)CC21 (stereo partly drawn) | -1.95% (inactive)
CCOC(=O)Nc1ccc(NC(=O)OCC)cc1 | 11.1% (active)
Nc1ccc(N=Nc2ccccc2Cl)c(N)n1 | 7.92% (active)
COC(=O)[C@H](CCSC)NC(=O)Nc1ccc(OC)cc1 | 0.38% (inactive)
CC(C)CNC(=O)OCc1cn(Cc2ccc(F)cc2)nn1 | -0.88% (inactive)
Cc1cccc(NC(=S)N2CCC(c3nc4ccccc4s3)CC2)c1 | -2.82% (inactive)
COc1ccc(CN2C/C(=C/c3ccccc3)N3C(=O)C[C@@H](c4ccccc4)N=C23)c(OC)c1 | -4.07% (inactive)
COc1ccc(C(CNC(=O)c2ccc(NS(=O)(=O)c3ccc(F)c(C)c3)cc2)N(C)C)cc1 (stereo not drawn) | -1.05% (inactive)
CC[C@H](NC(=O)[C@H](Cc1ccccc1)NC(=O)[C@H]1O[C@@H](n2cnc3c(=O)[nH]c(N)nc32)[C@H](O)[C@@H]1O)c1ccccc1 | -4.41% (inactive)
O=C(O)c1ccc(NC(=O)c2ccc(COc3ccc(Cl)cc3)o2)cc1 | -1.89% (inactive)
CCc1c(C)c2ccc(OC3CCCCC3=O)cc2oc1=O (stereo not drawn) | 13.8% (active)
CCc1cc(C(c2ccccc2OC)N2CCOCC2)c(NC(=O)c2ccccc2)s1 (stereo not drawn) | -0.4% (inactive)

Compound | activation
O=C(Nc1cccc([N+](=O)[O-])c1)N1CCc2ccccc2C1 | 12.9% (active)
CN(C(=O)CC1C(=O)NCCN1Cc1ccc2ccccc2c1)C1CCOCC1 (stereo not drawn) | -1.84% (inactive)
Cc1ccc(NC(=O)c2cnc(SCC(=O)NCC3CCCO3)n(C)c2=O)cc1 (stereo not drawn) | 8.79% (active)
O=C(CCCCCN1C(=O)C2C3C=CC(C3)C2C1=O)Nc1ccccn1 (stereo not drawn) | -1.58% (inactive)
COC(=O)/C=C/C(=O)NCc1ccco1 | 1.96% (inactive)
CC(C)(C)n1nc(C2CC2)c(Br)c1NC(=O)c1ccccc1F | -3.81% (inactive)
COC(=O)C[C@@H]1CC[C@@H]2[C@H](COc3ccc(NC(=O)c4cccc(F)c4)cc3C(=O)N2C)O1 | -3.28% (inactive)
CCc1ccc(NC(=O)N2CCc3ccccc3C2)cc1 | 7.91% (active)
Cc1ccc(/C=N/NC(=O)c2sccc2OCc2ccc(F)cc2)cc1 | 3.74% (inactive)
O=C(O)CSCc1ccc(C(=O)O)o1 | 0.73% (inactive)
COCC1CCN(C(=O)C2CCC(=O)N(Cc3cccc(C(F)(F)F)c3)C2)CC1 (stereo not drawn) | 13.1% (active)
O=C(NCc1cccs1)C1CCN(S(=O)(=O)c2ccccc2[N+](=O)[O-])CC1 | -3.33% (inactive)
CCOC(=O)c1sc2nc(C)nc(SCC(N)=O)c2c1C | -1.05% (inactive)
CC(C)NC(=O)C(=O)NCCN1CCN(S(=O)(=O)c2ccc(Cl)cc2)CC1 | -1.85% (inactive)
CC(=O)Oc1ccc(-c2cccc(C(=O)N3CCCCC3)c2)cc1 | 1.59% (inactive)
Cc1sc2ncnc(N3CCC(C(=O)Nc4nc5ccc(Cl)cc5s4)CC3)c2c1C | 4.88% (inactive)
CSc1ncc(C(=O)NCCCc2ccccc2)c(C)n1 | -0.15% (inactive)
O=S1(=O)c2c(cccc2N2CCSCC2)Oc2ccccc2CN1Cc1cn(Cc2ccc(F)cc2)nn1 | -2.23% (inactive)
CC(=O)N1CCCN(C2=Nc3ccccc3Sc3ccccc32)CC1 | -0.9% (inactive)
COc1ccc(CN2CC[C@H]3C=CC[C@@H](C(=O)N4CCOCC4)[C@H]3C2=O)cc1OC | 1.07% (inactive)

Compound | activation
COc1ccc(/C(N)=N/OC(=O)Oc2ccccc2)cc1 | 8.42% (active)
O=C(CSc1nnc(COc2ccccc2)n1Cc1ccco1)c1ccc2ccccc2c1 | -6.31% (inactive)
CCS(=O)(=O)Nc1cc(C(=O)OC)ccc1C(=O)OC | -0.18% (inactive)
Cc1ccc(/C=N/NC(=O)COc2ccccc2-c2ccccc2)cc1 | -0.77% (inactive)
CCc1c(C)nc2c(-c3ccccc3)c(C)nn2c1Nc1ccc(NC(C)=O)cc1 | -0.14% (inactive)
COCC(=O)Nc1c(I)c(C(=O)NCC(O)CO)c(I)c(C(=O)N(C)CC(O)CO)c1I (stereo not drawn) | -1.43% (inactive)
O=S1(=O)CCC(NC(=S)SCc2ccccc2Br)C1 (stereo not drawn) | -1.67% (inactive)
O=C(C1CCCO1)N(Cc1ccccc1)c1ccccc1 (stereo not drawn) | -1.33% (inactive)
O=C(Cc1ccc(Br)cc1)NCCN1CCOCC1 | 5.26% (inactive)
CC(C)CC(=O)Nc1nnc(S(=O)(=O)N(C)c2ccc(Cl)cc2)s1 | 1.27% (inactive)
CC(=O)OC12CCCN(C1)/C(=C/c1ccncc1)C2 (stereo not drawn) | -3.2% (inactive)
Cc1ccc(N/C=C/C(=O)c2ccccc2)cc1C | 14.5% (active)
O=C(Cn1ncc(N2CCCC2)c(Br)c1=O)c1ccc(Cl)cc1 | 9.66% (active)
C#CCNC(=O)C[C@H]1C[C@@]2(C(=O)OC)C(=C[C@H](C(C)C)O[C@@H]2C2CC2)N(Cc2ccco2)C1=O | -5.88% (inactive)
Cc1ccc(NC(=O)C(=O)NCc2ccc(/C=N/NC(=O)c3c(C)nc4cc(C)ccn34)o2)cc1 | -0.59% (inactive)
O=C(NCc1cccs1)C1CCCN(S(=O)(=O)c2ccc([N+](=O)[O-])cc2)C1 (stereo not drawn) | 0.22% (inactive)
CC(OC(=O)c1cccnc1Cl)C(=O)NC1CCCCC1 (stereo not drawn) | -0.77% (inactive)
CN(C)c1nc(=Nc2cccc(Cl)c2)ss1 | 10.5% (active)
